Reference: PubChem BioAssay (NCATS)
“And” between values parts separate entries of the source, which are not always exact repeats. Equal values may be shown once. Values without a mark were called inactive. Results filed as inconclusive are left out. Where a call stands in place of a potency, no number is given. The source made the active and inactive calls. Unless noted, the rule behind the calls is not given here.

system: not listed separately; assay: qHTS assay to identify inhibitors of the type 1 interferon - major histocompatibility complex class I in skeletal muscle: Counter screen cell viability and HiBit confirmation (AID 1347412; active = well fitted inhibition curve with a large enough effect; note: nearly all actives have a fitted effect of over 60% in size); conditions: iHSKM muscle cells + IFN-b, HiBiT or CellTiter-Glo, 24 h; Potency: HiBiT; Viability, at 45.9 µM (top of the series)
Procedure, shortened: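 After 24 h with human IFN-beta (4 ng/ml) and compound titrations (top 46 uM final, 1:3, 12 points), HLA-B HiBit myoblasts were lysed for either Nano-Glo HiBiT luminescence or CellTiter Glo viability on paired plates.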

SMILES | Potency
CC(=O)[C@@]1(O)CC[C@H]2[C@@H]3C[C@H](C)C4=CC(=O)CC[C@]4(C)[C@H]3CC[C@@]21C | inactive
CCN(CC)CC(=O)OCC(=O)[C@@]1(O)CC[C@H]2[C@@H]3CCC4=CC(=O)CC[C@]4(C)[C@H]3[C@@H](O)C[C@@]21C | inactive
CC(C)(C)CC(=O)OCC(=O)[C@@]1(O)CC[C@H]2[C@@H]3CCC4=CC(=O)C=C[C@]4(C)[C@H]3[C@@H](O)C[C@@]21C | inactive
CCCCC(=O)OCC(=O)[C@H]1[C@H](C)C[C@H]2[C@@H]3C[C@H](F)C4=CC(=O)C=C[C@]4(C)[C@@]3(F)[C@@H](O)C[C@@]21C | inactive
COC(=O)C1=C(C)NC(COC(N)=O)=C(C(=O)OC(C)C)C1c1cccc(Cl)c1Cl (stereo unspecified) | inactive
C[C@H]1C[C@@H]2[C@H]([C@@H](O)C[C@@]3(C)[C@H]2CC[C@]3(O)C(=O)CO)[C@@]2(C)C=CC(=O)C=C12 | inactive

molecular target: Nuclear receptor subfamily 1 group I member 2 (Rattus norvegicus) (UniProt Q9R1A7); assay: qHTS assay for small molecule activators of the rat pregnane X receptor (rPXR) signaling pathway (AID 651751); conditions: rPXR reporter cells, luciferase (One-Glo), 24 h
Sequence (Q9R1A7 whole entry, looked up): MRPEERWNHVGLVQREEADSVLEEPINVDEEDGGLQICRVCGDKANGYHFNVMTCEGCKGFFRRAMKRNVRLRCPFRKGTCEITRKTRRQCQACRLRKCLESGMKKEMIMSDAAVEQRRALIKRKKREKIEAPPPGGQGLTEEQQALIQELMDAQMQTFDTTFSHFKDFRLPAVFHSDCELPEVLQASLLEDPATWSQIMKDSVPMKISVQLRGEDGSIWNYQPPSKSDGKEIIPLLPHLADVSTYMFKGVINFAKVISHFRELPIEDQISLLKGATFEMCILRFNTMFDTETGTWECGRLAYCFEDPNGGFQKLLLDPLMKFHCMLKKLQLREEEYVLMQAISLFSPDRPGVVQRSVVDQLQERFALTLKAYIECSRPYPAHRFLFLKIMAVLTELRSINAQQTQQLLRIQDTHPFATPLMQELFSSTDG

SMILES | max response
CCCCC(CC)COC(=O)c1ccccc1C(=O)O (stereo unspecified) | 1.45% and -0.807%
O=C(NO)c1ccccc1 | -1.37%
Cc1ncc(CO)c(CO)c1O | -2.11%
Oc1ccccc1 | -2.24% and -1.02% and -2.45%
COc1cc(C=O)ccc1O | 1.03% and -2.41%
O=C(c1ccccc1)c1ccccc1 | -0.979% and 2.4%

system: not listed separately; assay: qHTS assay for small molecule activators of the human pregnane X receptor (PXR) signaling pathway (AID 720659); conditions: DPX-2 HepG2 CYP3A4-luciferase, 24 h; series mostly up to 92.3 µM

SMILES | outcome
O=C(NO)c1ccccc1 | inactive
Cc1ncc(CO)c(CO)c1O | inactive
Oc1ccccc1 | inactive
COc1cc(C=O)ccc1O | inactive
